Values joined by “and” are separate entries in the source; they are usually repeats but may differ in a detail not shown here. Equal values may be shown once. Records with an inconclusive call do not appear. Active and inactive are the calls of the source. Unless noted, calls come from the whole dose curve.
Assays:
[1] = target: Glucocorticoid receptor (Homo sapiens) (UniProt P04150); test: qHTS assay for small molecule agonists of glucocorticoid receptor signaling (AID 588532; active = well fitted curve in the direction sought with a large enough effect in the signal ratio, with a control signal flat; the % refers to the signal ratio;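 note: 100% = dexamethasone at 0.1 µM and 0% = DMSO only wells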); settings: HeLa MMTV-bla, beta-lactamase ratio, agonist, 18 h; stronger effect = higher value; percent of dexamethasone control, DMSO zero
Method in brief: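 Stimulation of a glucocorticoid response element-driven beta-lactamase gene was measured in HeLa cells. Responses were scaled between DMSO basal and 0.1 uM dexamethasone, then fitted for half-maximal stimulation.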

[2] = target: Glucocorticoid receptor (Homo sapiens) (UniProt P04150); test: qHTS assay for small molecule antagonists of glucocorticoid receptor signaling (AID 588533; active = well fitted inhibition curve with a large enough effect in the signal ratio, with a control signal flat, not every such curve was filed as active; the % refers to the signal ratio;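 note: cells stimulated with 2 nM dexamethasone as agonist; % is set by controls: 0 for no effect and ±100 for the full control effect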)
Method in brief: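 Antagonist-mode qHTS: compound titrations added to GRE-bla HeLa cells, then dexamethasone 2 nM final; 18 h, 37 C. CCF4 FRET fluorescence normalized to dexamethasone and DMSO; IC50 from Hill fit.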

[3] = qHTS assay for small molecule antagonists of peroxisome proliferator-activated receptor delta signaling (AID 588535; active = well fitted inhibition curve with a large enough effect in the signal ratio, with a control signal flat, not every such curve was filed as active; the % refers to the signal ratio; note: potency is the fitted concentration of half-maximal effect;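 for max response: cells co-treated with a PPAR-delta agonist as stimulator during compound exposure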); settings: HEK293T PPARd-UAS-bla, beta-lactamase FRET ratio, 18 h; 460 nm channel
Method in brief: (§1)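 GeneBLAzer PPAR-delta-UAS-bla HEK293T cells in medium with 2% charcoal/dextran FBS were preincubated 5 hrs at 37 C, then given compounds, incubated 18 hrs at 37 C, and read by CCF4 beta-lactamase fluorescence; IC50 from Hill fits.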

[4] = target: Peroxisome proliferator-activated receptor gamma (Homo sapiens) (UniProt P37231); test: qHTS assay for small molecule agonists of peroxisome proliferator-activated receptor gamma signaling (AID 588536; active = well fitted curve in the direction sought with a large enough effect in the signal ratio, with a control signal flat, not every such curve was filed as active; the % refers to the signal ratio;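 note: 0% = DMSO basal wells and 100% = rosiglitazone at 2 µM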)
Method in brief: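 Test agents, titrated, stimulated HEK293 UAS-bla cells overnight (16 h, 37 C). Substrate CCF4 was then added for two hours at room temperature before fluorescence reading.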

[5] = target: Peroxisome proliferator-activated receptor gamma (Homo sapiens) (UniProt P37231); test: qHTS assay for small molecule antagonists of peroxisome proliferator-activated receptor gamma signaling (AID 588537; active = well fitted inhibition curve with a large enough effect in the signal ratio, with a control signal flat, not every such curve was filed as active; the % refers to the signal ratio;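 note: reporter cells co-stimulated with 50 nM rosiglitazone agonist during compound treatment; % of control where 0% means no effect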)
Method in brief: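 PPAR-gamma-UAS-bla HEK293 cells (3000/well, 1% charcoal/dextran-stripped FBS) were preincubated 6-6.5 h at 37 C, given titrated compounds, then stimulated with 50 nM rosiglitazone for 16 h. Beta-lactamase activity was read with CCF4 dye; IC50 came from Hill fits.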

[6] = target: Vitamin D3 receptor (Homo sapiens) (UniProt P11473); test: qHTS assay for small molecule antagonists of vitamin D receptor signaling (AID 588541);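 note: receptor activated by calcitriol during compound treatment; series mostly up to about 77 µM; % is set by controls: 0 for no effect and ±100 for the full control effect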
Method in brief: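 VDR-UAS-bla HEK293T cells (2000/well, 2% charcoal-stripped FBS) were treated with titrated compounds plus 1-alpha,25-dihydroxyvitamin D3 (50 nM or 3 nM final) for 16 h at 37 C. CCF4 beta-lactamase fluorescence was read; Hill fits gave IC50.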

[7] = target: Vitamin D3 receptor (Homo sapiens) (UniProt P11473); test: qHTS assay for small molecule agonists of vitamin D receptor signaling (AID 588543);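 note: 0% = DMSO basal and 100% = reference agonist control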
Method in brief: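 VDR-UAS-bla HEK293T cells, 2000/well, 2% charcoal-stripped FBS; compound titration 16 h at 37 C; CCF4 beta-lactamase ratio read. Normalized to 50 nM 1-alpha,25-dihydroxyvitamin D3 (100%) and DMSO; Hill fit gives EC50, efficacy.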

[8] = qHTS assay for small molecule agonists of retinoid X receptor alpha signaling (AID 588544); settings: HEK293T RXRa-UAS-bla, beta-lactamase reporter, 18 h; 530 nm emission;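 for activation: 0% = DMSO basal wells and 100% = reference agonist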
[9] = target: Retinoic acid receptor RXR-alpha (Homo sapiens) (UniProt P19793); test: as above
[10] = qHTS assay for small molecule antagonists of retinoid X receptor alpha signaling (AID 588546; active = well fitted inhibition curve with a large enough effect in the signal ratio, with a control signal flat, not every such curve was filed as active; the % refers to the signal ratio;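 note: cells stimulated with 9-cis-retinoic acid as agonist; % is set by controls: 0 for no effect and ±100 for the full control effect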); settings: HEK293T RXRa-UAS-bla, beta-lactamase ratio, antagonist mode; measured here: W530 green channel, cytotoxicity proxy
Method in brief: (§2)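 Beta-lactamase reporter inhibition, read as CCF4 fluorescence ratio (ex 405, em 460/530 nm) after 2 h at RT. HEK293T UAS-bla cells, 2500/well, were stimulated with 9-cis-RA at 500 or 100 nM final alongside test compound for 18 h at 37 C.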

[11] = target: Retinoic acid receptor RXR-alpha (Homo sapiens) (UniProt P19793); test: as above; settings: HEK293T RXRa-UAS-bla, beta-lactamase ratio, antagonist mode
Method in brief: as §2

[12] = target: Thyroid hormone receptor beta (Homo sapiens) (UniProt P10828); test: qHTS assay for small molecule antagonists of thyroid hormone receptor beta signaling (AID 588547; active = well fitted inhibition curve with a large enough effect in the signal ratio, with a control signal flat, not every such curve was filed as active; the % refers to the signal ratio;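 note: cells stimulated with 0.4 nM T3 agonist during compound exposure; series mostly up to about 77 µM; % is set by controls: 0 for no effect and ±100 for the full control effect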); settings: TR-UAS-bla HEK293, beta-lactamase ratio, antagonist mode, 18 h
Method in brief: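 TR-UAS-bla GripTite HEK293 cells in 2% charcoal/dextran FBS medium were preincubated 4 h at 37 C, given compound (0.59 nM to 92 uM) plus 0.4 nM T3 (final) for 18 h, then CCF4 for 2 h at RT; Hill fit gave IC50.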

[13] = target: Voltage-gated inwardly rectifying potassium channel KCNH2 (Homo sapiens) (UniProt Q12809); test: qHTS Assay for Small Molecule Inhibitors of the Human hERG Channel Activity (AID 588834; active = well fitted inhibition curve with a large enough effect;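 note: top concentration of the series differs between compounds; % is set by controls: 0 for no effect and ±100 for the full control effect; lower thallium flux fluorescence means stronger hERG block; nearly all actives have a fitted effect of over 50% in size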)
Method in brief: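 U2OS cells BacMam-transduced with hERG, 2000 cells/well, compound ~10 min at 37 °C before stimulation buffer. FluxOR thallium flux fluorescence read kinetically on FDSS; decrease indicates block; AC50 from Hill fits.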

[14] = qHTS assay for small molecule agonists of the antioxidant response element (ARE) signaling pathway (AID 651741; active = well fitted activation curve with a large enough effect in the signal ratio; the % refers to the signal ratio; note: potency is the fitted concentration of half-maximal effect; for activation: % of control where 0% means no effect)
Method in brief: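 ARE-bla HepG2 cells (beta-lactamase reporter under ARE control) were plated at 2,000 cells/well, preincubated 5 h at 37 C/5% CO2, then treated with DMSO-dissolved compounds for 16 h at 37 C; LiveBLAzer B/G FRET substrate added, fluorescence read after 2 h at room temperature.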

[15] = qHTS assay for small molecule activators of the p53 signaling pathway (AID 651743; active = well fitted activation curve with a large enough effect in the signal ratio, not every such curve was filed as active; the % refers to the signal ratio; note: series mostly up to about 92 µM; % of control where 0% means no effect); settings: HCT-116 p53RE-bla, beta-lactamase FRET ratio, 16 h; stronger effect = higher value
Method in brief: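 p53RE-bla HCT-116 cells with a stably integrated beta-lactamase reporter under p53 response elements were plated, rested 5 hours at 37 C/5% CO2, then exposed to compounds in DMSO for 16 hours at 37 C. LiveBLAzer B/G FRET substrate was read after 2 hours at room temperature.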

[16] = qHTS assay for small molecule activators of the nuclear factor-kappa B (NF-kB) signaling pathway (AID 651749; active = well fitted activation curve with a large enough effect in the signal ratio; the % refers to the signal ratio; note: series mostly up to about 77 µM; % of control where 0% means no effect); settings: NF-kB-bla ME-180 cells, beta-lactamase FRET ratio, 16 h; stronger effect = higher value
Method in brief: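 ME-180 cells stably carrying a beta-lactamase reporter under an NF-kB response element were exposed to compound or DMSO vehicle for 16 hr at 37C, 5% CO2. Pathway activation was read by FRET, since reporter expression disrupts FRET.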

[17] = target: Peroxisome proliferator-activated receptor delta (Homo sapiens) (UniProt Q03181); test: qHTS assay for small molecule antagonists of peroxisome proliferator-activated receptor delta signaling (AID 588535); note: potency is the fitted concentration of half-maximal effect;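 for max response: cells co-treated with a PPAR-delta agonist as stimulator during compound exposure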
Method in brief: as §1

[18] = target: Thyroid hormone receptor beta (Homo sapiens) (UniProt P10828); test: qHTS assay for small molecule agonists of thyroid hormone receptor beta signaling (AID 588545);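 note: 0% = DMSO only and 100% = 10 nM T3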
Method in brief: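 Compounds were tested as agonists in TR-UAS-bla-GripTite HEK 293 cells. After 18 hrs at 37 C, CCF4 substrate was added and fluorescence read after 2 hrs at room temperature.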

Sequence of Vitamin D3 receptor (Homo sapiens) (P11473 whole entry, looked up): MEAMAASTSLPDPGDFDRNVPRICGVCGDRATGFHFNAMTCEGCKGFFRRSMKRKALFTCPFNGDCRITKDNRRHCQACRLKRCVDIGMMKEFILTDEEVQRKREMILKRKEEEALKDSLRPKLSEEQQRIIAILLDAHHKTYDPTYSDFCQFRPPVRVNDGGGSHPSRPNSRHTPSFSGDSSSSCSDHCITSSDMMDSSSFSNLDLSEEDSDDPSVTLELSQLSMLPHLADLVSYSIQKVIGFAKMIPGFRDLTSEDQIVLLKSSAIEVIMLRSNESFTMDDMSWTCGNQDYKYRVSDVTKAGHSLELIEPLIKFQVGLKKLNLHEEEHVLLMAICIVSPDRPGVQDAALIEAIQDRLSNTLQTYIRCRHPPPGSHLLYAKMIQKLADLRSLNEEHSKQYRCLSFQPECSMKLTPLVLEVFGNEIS
Sequence of Thyroid hormone receptor beta (Homo sapiens) (P10828 whole entry, looked up): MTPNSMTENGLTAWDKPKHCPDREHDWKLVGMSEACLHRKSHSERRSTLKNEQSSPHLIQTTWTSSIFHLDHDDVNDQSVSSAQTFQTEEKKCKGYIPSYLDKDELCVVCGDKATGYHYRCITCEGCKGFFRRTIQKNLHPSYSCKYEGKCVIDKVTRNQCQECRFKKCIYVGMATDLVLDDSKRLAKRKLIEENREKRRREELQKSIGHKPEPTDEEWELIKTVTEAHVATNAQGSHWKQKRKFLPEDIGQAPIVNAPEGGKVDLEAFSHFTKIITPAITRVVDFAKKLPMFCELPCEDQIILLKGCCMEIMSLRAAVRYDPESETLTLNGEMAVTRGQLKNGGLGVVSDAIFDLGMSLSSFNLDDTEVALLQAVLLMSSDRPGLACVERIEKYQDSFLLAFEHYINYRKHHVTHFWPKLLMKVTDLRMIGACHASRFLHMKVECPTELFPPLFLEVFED
Sequence of Retinoic acid receptor RXR-alpha (Homo sapiens) (P19793 whole entry, looked up): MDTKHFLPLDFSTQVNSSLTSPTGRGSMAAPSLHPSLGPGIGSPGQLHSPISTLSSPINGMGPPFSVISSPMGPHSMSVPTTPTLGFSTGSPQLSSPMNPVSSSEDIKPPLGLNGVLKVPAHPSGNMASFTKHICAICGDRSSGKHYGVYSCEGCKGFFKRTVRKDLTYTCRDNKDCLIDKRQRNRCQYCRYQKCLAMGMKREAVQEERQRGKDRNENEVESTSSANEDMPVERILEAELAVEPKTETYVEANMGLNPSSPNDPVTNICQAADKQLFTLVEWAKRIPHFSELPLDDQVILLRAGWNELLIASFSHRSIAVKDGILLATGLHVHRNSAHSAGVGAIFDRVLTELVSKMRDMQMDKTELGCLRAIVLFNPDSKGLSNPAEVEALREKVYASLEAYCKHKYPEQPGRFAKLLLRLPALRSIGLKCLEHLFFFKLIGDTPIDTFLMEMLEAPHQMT
Sequence of Peroxisome proliferator-activated receptor gamma (Homo sapiens) (P37231 whole entry, looked up): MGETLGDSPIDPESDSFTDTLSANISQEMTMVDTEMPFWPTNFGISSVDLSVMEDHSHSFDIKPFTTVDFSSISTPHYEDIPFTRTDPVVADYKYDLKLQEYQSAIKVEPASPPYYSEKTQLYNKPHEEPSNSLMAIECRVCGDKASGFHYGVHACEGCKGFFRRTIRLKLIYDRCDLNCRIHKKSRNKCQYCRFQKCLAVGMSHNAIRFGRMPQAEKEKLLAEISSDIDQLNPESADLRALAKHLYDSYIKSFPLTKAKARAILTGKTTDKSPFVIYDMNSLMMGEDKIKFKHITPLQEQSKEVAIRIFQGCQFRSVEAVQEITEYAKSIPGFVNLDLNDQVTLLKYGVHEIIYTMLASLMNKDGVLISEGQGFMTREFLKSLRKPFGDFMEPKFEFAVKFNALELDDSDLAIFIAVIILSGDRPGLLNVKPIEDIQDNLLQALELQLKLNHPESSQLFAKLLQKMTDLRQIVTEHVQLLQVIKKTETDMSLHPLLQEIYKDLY
Sequence of Glucocorticoid receptor (Homo sapiens) (P04150 whole entry, looked up): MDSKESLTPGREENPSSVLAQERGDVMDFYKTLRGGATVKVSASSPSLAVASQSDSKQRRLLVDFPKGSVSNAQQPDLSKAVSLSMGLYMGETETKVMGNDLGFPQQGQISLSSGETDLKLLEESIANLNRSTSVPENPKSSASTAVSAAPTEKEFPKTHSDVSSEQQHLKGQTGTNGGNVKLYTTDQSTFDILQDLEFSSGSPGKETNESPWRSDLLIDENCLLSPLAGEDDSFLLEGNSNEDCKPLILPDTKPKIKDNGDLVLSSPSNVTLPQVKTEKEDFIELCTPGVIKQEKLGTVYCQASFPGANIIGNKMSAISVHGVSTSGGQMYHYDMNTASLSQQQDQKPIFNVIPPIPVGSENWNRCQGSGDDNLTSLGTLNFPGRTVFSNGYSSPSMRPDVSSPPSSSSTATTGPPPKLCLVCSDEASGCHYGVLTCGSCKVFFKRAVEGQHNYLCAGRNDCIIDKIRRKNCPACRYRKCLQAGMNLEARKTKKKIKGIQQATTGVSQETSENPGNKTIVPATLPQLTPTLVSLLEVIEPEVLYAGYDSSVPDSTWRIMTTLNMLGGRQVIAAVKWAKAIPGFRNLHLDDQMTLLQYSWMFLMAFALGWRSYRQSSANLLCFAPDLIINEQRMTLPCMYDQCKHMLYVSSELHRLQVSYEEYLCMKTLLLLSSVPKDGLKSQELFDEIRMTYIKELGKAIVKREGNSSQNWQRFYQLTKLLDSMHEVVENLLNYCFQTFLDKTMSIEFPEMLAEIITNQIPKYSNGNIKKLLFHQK
Sequence of Peroxisome proliferator-activated receptor delta (Homo sapiens) (Q03181 whole entry, looked up): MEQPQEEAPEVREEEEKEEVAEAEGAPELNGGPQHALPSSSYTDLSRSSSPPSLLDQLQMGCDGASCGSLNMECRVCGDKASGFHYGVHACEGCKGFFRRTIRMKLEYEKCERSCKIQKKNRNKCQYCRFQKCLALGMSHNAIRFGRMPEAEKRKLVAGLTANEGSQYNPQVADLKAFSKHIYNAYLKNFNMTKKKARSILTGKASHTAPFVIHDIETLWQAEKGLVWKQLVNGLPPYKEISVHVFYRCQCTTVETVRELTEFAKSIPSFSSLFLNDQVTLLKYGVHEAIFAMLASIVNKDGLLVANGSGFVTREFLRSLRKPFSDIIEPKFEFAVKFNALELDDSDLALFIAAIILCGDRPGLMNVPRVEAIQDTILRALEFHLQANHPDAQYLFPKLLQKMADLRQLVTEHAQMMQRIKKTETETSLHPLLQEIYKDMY
Sequence of Voltage-gated inwardly rectifying potassium channel KCNH2 (Homo sapiens) (Q12809 whole entry, looked up): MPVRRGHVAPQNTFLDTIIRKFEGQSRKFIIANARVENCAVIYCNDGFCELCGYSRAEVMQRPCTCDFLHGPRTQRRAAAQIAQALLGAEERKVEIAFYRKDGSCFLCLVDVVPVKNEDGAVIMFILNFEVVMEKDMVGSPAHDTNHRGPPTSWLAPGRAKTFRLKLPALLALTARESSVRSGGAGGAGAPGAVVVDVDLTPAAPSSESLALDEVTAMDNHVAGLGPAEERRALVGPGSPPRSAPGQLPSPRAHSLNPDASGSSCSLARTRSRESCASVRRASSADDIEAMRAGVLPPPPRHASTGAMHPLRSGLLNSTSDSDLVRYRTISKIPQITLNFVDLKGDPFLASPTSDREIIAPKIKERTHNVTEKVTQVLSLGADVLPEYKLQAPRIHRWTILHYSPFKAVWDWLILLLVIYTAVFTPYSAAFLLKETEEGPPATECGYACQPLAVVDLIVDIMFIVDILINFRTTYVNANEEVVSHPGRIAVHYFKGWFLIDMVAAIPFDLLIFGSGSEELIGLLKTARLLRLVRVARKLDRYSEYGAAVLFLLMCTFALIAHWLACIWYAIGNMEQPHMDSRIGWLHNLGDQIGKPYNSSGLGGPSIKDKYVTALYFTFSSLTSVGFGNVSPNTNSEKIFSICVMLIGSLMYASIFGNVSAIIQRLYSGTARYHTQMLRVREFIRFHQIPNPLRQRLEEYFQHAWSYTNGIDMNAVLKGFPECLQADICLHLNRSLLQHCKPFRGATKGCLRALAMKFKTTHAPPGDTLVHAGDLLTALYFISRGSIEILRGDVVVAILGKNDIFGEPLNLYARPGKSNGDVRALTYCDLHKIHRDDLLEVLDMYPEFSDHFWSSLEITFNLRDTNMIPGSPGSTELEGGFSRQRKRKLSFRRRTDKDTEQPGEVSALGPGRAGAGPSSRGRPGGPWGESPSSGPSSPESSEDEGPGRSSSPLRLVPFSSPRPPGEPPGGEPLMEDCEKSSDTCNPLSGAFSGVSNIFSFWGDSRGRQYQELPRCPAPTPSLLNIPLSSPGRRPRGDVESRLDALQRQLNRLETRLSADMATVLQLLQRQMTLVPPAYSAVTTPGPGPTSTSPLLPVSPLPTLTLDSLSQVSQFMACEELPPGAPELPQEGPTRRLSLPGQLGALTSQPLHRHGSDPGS

SMILES | activation [1] | outcome [2] | max response [3] | outcome [4] | outcome [5] | outcome [6] | outcome [7] | max response [8] | outcome [9] | max response [10] | max response [11] | activity change % (negative = inhibition) [12] | Potency [13] | Potency [14] | activation [15] | activation [16] | Potency [17] | outcome [18]
CC(C)=C1CCC(C)CC1=O (stereo not drawn) | -0.919% (inactive) | inactive | -8.22% | inactive | inactive | inactive | inactive | -4.57% | inactive | 3.58% | 6.87% (inactive) | -6.39% (inactive) | inactive | inactive | -1.57% (inactive) | -0.315% (inactive) |  | 
Cc1ccc2ncccc2c1 | 6.61% (inactive) | inactive | 20.6% | inactive |  |  |  | -4.8% | inactive | -2.62% | 2.87% (inactive) | 1.73% (inactive) | inactive | inactive | -3.29% (inactive) | -1.62% (inactive) | inactive | inactive
O=Nc1ccc(NO)cc1 | 5.11% (inactive) | inactive | -72.9% | inactive |  | inactive | inactive |  |  |  |  | -12.9% (inactive) | inactive | 13.3 µM (active) | -5.55% (inactive) | -2.26% (inactive) | 12.6 µM (active) | inactive
CNc1ccccc1 | 19.8% (inactive) | inactive | -16.9% | inactive |  | inactive |  | -0.986% | inactive | -0.675% | 29.8% (inactive) | -1.47% (inactive) |  | inactive | 2.04% (inactive) | -1.25% (inactive) | inactive | 
CCCC=O | -2.2% (inactive) | inactive | 10.5% | inactive |  | inactive | inactive | -4.54% | inactive | 6.82% | 14.7% (inactive) | -7% (inactive) | inactive |  | -2.76% (inactive) | -4.7% (inactive) | inactive | 
CC(C)N(C)C | 0.0793% (inactive) | inactive | -0.77% | inactive |  |  | inactive | -10.9% | inactive | -0.298% | 11.2% (inactive) | -6.45% (inactive) |  | inactive | -1.2% (inactive) | -1.35% (inactive) | inactive | inactive
COc1ccc(OC)cc1 | -0.922% (inactive) | inactive | -6.1% | inactive |  | inactive | inactive | -11% | inactive | -6.6% | 0.277% (inactive) |  | inactive |  | 1.53% (inactive) | -2.07% (inactive) | inactive | 
O=C1OC(=O)c2c(Br)c(Br)c(Br)c(Br)c21 | -2.08% (inactive) and -7.32% (inactive) | inactive | 19.7% and -28% | inactive |  | inactive | inactive | -2.51% and -8.84% | inactive | -0.218% and -8.01% | 6.1% (inactive) and -5.43% (inactive) | 7.07% (inactive) and -6.85% (inactive) | inactive |  |  | 0.149% (inactive) and 3.05% (inactive) | inactive | inactive
Nc1ccc(F)cc1F | -11.6% (inactive) | inactive | -4.23% | inactive |  | inactive | inactive | -10.9% | inactive | -8.47% | 16.2% (inactive) |  | inactive | inactive | -3.46% (inactive) | -1.13% (inactive) | inactive | 
COCCOC(=O)c1ccccc1C(=O)OCCOC | -0.475% (inactive) | inactive | -2.63% | inactive | inactive | inactive | inactive | -5.12% | inactive | -3.43% | 23.2% (inactive) | 7.4% (inactive) | inactive | inactive | -1.05% (inactive) | 0.152% (inactive) |  | inactive
C=CCCC | 5.54% (inactive) | inactive | 0.0312% |  |  | inactive | inactive | -12.1% | inactive | 2.87% | 8.21% (inactive) | 20.1% (inactive) | inactive |  | -0.508% (inactive) | -0.388% (inactive) | inactive | inactive
Clc1cc(Cl)cc(Cl)c1 | 5.2% (inactive) | inactive | -6.75% | inactive |  | inactive | inactive | -9.27% | inactive | -4.96% | 2.45% (inactive) |  | inactive | inactive | -2.32% (inactive) |  | inactive | 
O=C1OC(=O)c2cc([N+](=O)[O-])ccc21 | 5.66% (inactive) | inactive | 9.55% | inactive |  | inactive | inactive | 18.2% | inactive | 10.4% | 1.57% (inactive) | 7.82% (inactive) | inactive | inactive | 1.53% (inactive) | -0.857% (inactive) | inactive | inactive
CCc1ccccc1 | -5.09% (inactive) | inactive | 15% | inactive |  | inactive |  | 10.6% | inactive | 3.87% | 1.68% (inactive) |  | inactive |  |  | -1.59% (inactive) | inactive | 
CCCCC(=O)N(C)C | -1.2% (inactive) | inactive | -15% | inactive |  | inactive | inactive | -11.8% | inactive | -2.95% | 11.5% (inactive) | 6.71% (inactive) | inactive |  | -1.85% (inactive) | -0.0165% (inactive) | inactive | inactive

Reference: PubChem BioAssay (NCATS)
